From the supplement of paper PMC7156485
Values joined by “and” are separate entries in the source; they are usually repeats but may differ in a detail not shown here. Equal values may be shown once. ± gives the standard deviation of the averaged measurements.

Columns and labels:
Conditions in all cases: concentration: 10 µM; 24 h
[1] = tested on: HCC1569; test: cell number relative to DMSO (% of DMSO); higher = more cells (less growth inhibition / toxicity)
In short: (§1)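 For HCC1569 and TDF cells, compounds at 10 µM were applied for 24 h at 37 °C in triplicate in 384-well plates. Cells were fixed in 3.7% formaldehyde, stained for H1.0 and with DAPI, and imaged at ×10 over six fields per well. The endpoint, H1.0 nuclear intensity or cell number, is shown as percent of the plate control using the median of replicates. Positional effects were smoothed for HCC1569 only.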

[2] = tested on: TDF; test: as above
In short: as §1

[3] = tested on: TDF; test: H1.0 immunofluorescence intensity relative to DMSO (% of DMSO); higher = stronger H1.0 induction, active = 120 or more
In short: as §1

[4] = tested on: HCC1569; test: H1.0 immunofluorescence intensity relative to DMSO (% of DMSO); higher = stronger H1.0 induction, active = 140 or more
In short: as §1
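Throughout, for H1.0 immunofluorescence intensity relative to DMSO: TDF is a line of transformed human dermal fibroblasts of mesenchymal origin.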
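Throughout, for cell number relative to DMSO: TDF denotes transformed human dermal fibroblasts of mesenchymal origin.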

Structure (SMILES) | cell number [1] | cell number [2] | H1.0 immunofluorescence intensity [3] | H1.0 immunofluorescence intensity [4]
Cl.NC12CC3CC(CC(C3)C1)C2 [Amantadine.HCl] | 103 | 103 | 92.2 (inactive) | 99 (inactive)
O=C(O)C1=CC(=NNc2ccc(S(=O)(=O)Nc3ccccn3)cc2)C=CC1=O [Sulfasalazine] | 106 | 102 | 93 (inactive) | 88.7 (inactive)
O=C(c1ccc(C(=O)N2CCC(N3CCCC3)CC2)c(Nc2ccccc2)c1)N1CCC(N2CCCC2)CC1 | 99.8 | 104 | 86.5 (inactive) | 102 (inactive)
CC12CCC3c4ccc(O)cc4CCC3C1CCC2=O (configuration not stated) [Estrone] | 102 ± 4.7 | 99.9 ± 9.3 | 96.7 (inactive) | 101 (inactive)
Nc1ncnc2c1ncn2C1OC(CO)C(O)C1O (configuration not stated) [Adenosine] | 107 | 109 | 92.7 (inactive) | 93.6 (inactive)
CC1COC2=C1C(=O)C(=O)c1c2ccc2c1CCCC2(C)C (configuration not stated) [Cryptotanshinone] | 96.6 | 64.9 | 106 (inactive) | 100 (inactive)
CNS(=O)(=O)Cc1ccc2[nH]cc(CCN(C)C)c2c1.O=C(O)CCC(=O)O [Sumatriptan Succinate] | 98 | 106 | 90.9 (inactive) | 114 (inactive)
O=C(NC(Cc1cc(=O)[nH]c2ccccc12)C(=O)O)c1ccc(Cl)cc1 (configuration not stated) [Rebamipide] | 104 | 99.7 | 93.2 (inactive) | 105 (inactive)
CCCCCCCCCCCCC(O)C(=O)O (configuration not stated) [2-Hydroxymyristic acid] | 103 | 103 | 95.6 (inactive) | 102 (inactive)
C=C1CCC(O)CC1=CC=C1CCCC2(C)C1CCC2C(C)CCCC(C)(C)O (configuration not stated) [Calcifediol] | 97.4 | 104 | 99.9 (inactive) | 120 (inactive)
CN(C)C(=O)Nc1cccc(-c2ccc(N(C)C)cc2)c1 [3-(4'-(dimethylamino)-[1,1'-biphenyl]-3-yl)-1,1-dimethylurea] | 101 | 101 | 97.6 (inactive) | 87.2 (inactive)
COc1cc(CNC(=O)CCCCC=CC(C)C)ccc1O [Capsaicin] | 99 ± 1.3 | 99.2 ± 2.3 | 93.8 (inactive) | 95.8 (inactive)
CN(c1ccccc1CNc1nc(Nc2ccc3c(c2)CC(=O)N3)ncc1C(F)(F)F)S(C)(=O)=O | 54.4 | 22.4 | 113 (inactive) | 126 (inactive)
CN1CCN(c2nc3cc(C(F)(F)F)ccc3n3cccc23)CC1.O=C(O)C=CC(=O)O | 99.3 | 104 | 103 (inactive) | 113 (inactive)
C=C(CC)C(=O)c1ccc(OCC(=O)O)c(Cl)c1Cl [Ethacrynic Acid] | 100 | 101 | 95.9 (inactive) | 100 (inactive)
COc1cc2c(Nc3ccc(NC(=O)c4ccccc4)cc3)ncnc2cc1OCCCN1CCOCC1 | 49.8 | 44 | 126 (active) | 151 (active)
COc1c(O)cc2c(c1O)C1OC(CO)C(O)C(O)C1OC2=O (configuration not stated) [Bergenin] | 99 | 107 | 91.7 (inactive) | 93.5 (inactive)
O=c1[nH]nc(Sc2ncc([N+](=O)[O-])s2)n1-c1ccc2c(c1)OCCO2 | 58.3 and 32.2 | 90.9 and 81.2 | 103 (inactive) and 102 (inactive) | 137 (inactive) and 134 (inactive)
CC(=O)C(C)=O [2,3-Butanedione] | 103 | 103 | 85.8 (inactive) | 92.3 (inactive)
CCn1cc(C(=O)O)c(=O)c2cc(F)c(N3CCNC(C)C3)c(F)c21 (configuration not stated) [Lomefloxacin] | 101 | 90.9 | 95.3 (inactive) | 100 (inactive)
COc1c(O)cc2oc(-c3ccc(O)cc3)cc(=O)c2c1O [5,7-dihydroxy-2-(4-hydroxyphenyl)-6-methoxy-4H-chromen-4-one] | 92.6 | 102 | 88 (inactive) | 106 (inactive)
O=C1c2ccccc2-[n+]2ccc3c([nH]c4ccccc43)c21.[Cl-] [Fascaplysin, Synthetic] | 49.8 | 6.76 | 182 (active) | 60.9 (inactive)
COc1ccc(-n2c(SCC#N)nc3sc4c(c3c2=O)CCCC4)cc1 | 91.9 | 92.5 | 86.3 (inactive) | 108 (inactive)
